Counter-ions that a name gives are not always drawn. Values without a mark were called inactive.

The subject of this assay is primary human hepatic stellate cells (donor 1). The experiment in a line: COL1A1 mRNA fold change vs DMSO (normalised to PSMB2); higher = more COL1A1 expression, active = hit call of the paper. Conditions: 48 h. The procedure:
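Secondary qRT-PCR screen in primary human HSCs (donor 1), 384-well plates, with compounds dispensed in quadruplicate and incubated for 48 h. Cells-to-CT lysates were used for multiplexed TaqMan qPCR of ACTA2 or COL1A1 with PSMB2 as reference. Fold changes versus DMSO come from a linear model (Ct_gene ~ Ct_PSMB2 + plate + chemical). A hit is defined as COL1A1 and ACTA2 FC <0.5 (FDR <0.05) with PSMB2 between 0.2 and 2.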
As to `C#C[C@]1(O)CC[C@H]2[C@@H]3CCC4=Cc5oncc5C[C@]4(C)[C@H]3CC[C@@]21C` [Danazol] (33.3333 µM), the “COL1A1 mRNA fold change” value is 0.0336 (active). The value for `c1ccc2c(NCCCCCCCNc3c4c(nc5ccccc35)CCCC4)c3c(nc2c1)CCCC3` [bis(7)-Tacrine] (3.33333 µM) was 0.0304 (active); that for `COc1cc2ncn(-c3cc(OCc4ccccc4C(F)(F)F)c(C(N)=O)s3)c2cc1OC` (33.3333 µM) was 1.1.

For `Cc1[nH]c(/C=C2\C(=O)Nc3ccc(S(=O)(=O)N(C)c4cccc(Cl)c4)cc32)c(C)c1C(=O)N1CCN(C)CC1` (33.3333 µM), the “COL1A1 mRNA fold change” value was 0.254 (active). As for `CC(C)(C)c1cc(NC(=O)Nc2ccc(-c3cn4c(n3)sc3cc(OCCN5CCOCC5)ccc34)cc2)no1` [Quizartinib  (AC220)] (11.1 µM), the figure is 1.01. For the molecule `NC(N)=NC(=O)c1nc(Cl)c(N2CCCCCC2)nc1N` [5-(N,N-hexamethylene)amiloride] (33.3333 µM), the “COL1A1 mRNA fold change” value was 0.0273 (active).

For the molecule `Cn1cc(CNCC2CCN(c3ncc(C(=O)NO)cn3)CC2)c2ccccc21` [Quisinostat] (33.3333 µM), the “COL1A1 mRNA fold change” value is 0.00578. The value for `CN1CCC(Nc2ncc3ncnc(Nc4ccc(F)c(Cl)c4)c3n2)CC1` [BIBX 1382 dihydrochloride] (33.3333 µM) was 0.00366; that for `COc1ccc(NS(=O)(=O)c2sc3ccc(Cl)cc3c2C)cc1N1CCNCC1` (33.3333 µM) was 0.0858 (active). Turning to `O=C1NC(=O)/C(=C/c2ccc(-c3ccc(F)cc3O)o2)S1` (33.3333 µM), the “COL1A1 mRNA fold change” value was 0.115. As for `CNC(=O)[C@@H](Cc1ccccc1)N(C)C(=O)[C@@H](Cc1ccc2ccccc2c1)N(C)C(=O)/C=C/CC(C)(C)N` [Tabimorelin] (33.3333 µM), the “COL1A1 mRNA fold change” value is 0.935. As for `CCCCCCCCc1ccc(CCC(N)(CO)CO)cc1` [Fingolimod (FTY720) HCl] (11.1 µM), the figure is 0.392; as for `C#CC1(O)CC[C@H]2[C@@H]3CCC4=CC(=O)CC[C@@H]4[C@H]3CC[C@@]21CC` (stereo not given in full) [Norgestrel] (21.3333 µM), 1.14; as for `NC1(c2ccc(-c3nc4ccn5c(=O)[nH]nc5c4cc3-c3ccccc3)cc2)CCC1` (11.1 µM), 0.184. As for `O=C(Nc1ncc(SCCN2CCCC2)s1)[C@]1(c2ccc(S(=O)(=O)C3CC3)cc2)C[C@H]1C1CCCCC1` (11.1 µM), the “COL1A1 mRNA fold change” value was 0.0203 (active). As for `CCN(CC)CCNC(=O)c1c(C)[nH]c(/C=C2\C(=O)Nc3ccc(F)cc32)c1C` (6.66667 µM), the figure is 0.664.

In the case of `CC[C@]1(O)C[C@@H]2CN(CCc3c([nH]c4ccccc34)[C@@](C(=O)OC)(c3cc4c(cc3OC)N(C)[C@H]3[C@@](O)(C(=O)OC)[C@H](OC(C)=O)[C@]5(CC)C=CCN6CC[C@]43[C@@H]65)C2)C1` [Vinblastine sulfate] (33.3333 µM), the “COL1A1 mRNA fold change” value is 0.513. The value for `CN(C)CCCCC(=O)Nc1ccc(NC(=S)NC(=O)c2ccc(C(C)(C)C)cc2)cc1` [Tenovin-6] (33.3333 µM) was 0.00938; that for `CC(C)c1cc(-c2n[nH]c(=O)n2-c2ccc3c(ccn3C)c2)c(O)cc1O` [Ganetespib (STA-9090)] (33.3333 µM) was 1.04. As for `Cc1cnc(-c2cnc(NCCNc3ccc(C#N)cn3)nc2-c2ccc(Cl)cc2Cl)[nH]1` (33.3333 µM), the figure is 1.04; as for `Cc1cc(C(=O)Nc2cc(Nc3ccc4c(/C=C/c5ccccn5)n[nH]c4c3)ccc2F)n(C)n1` (33.3333 µM), 0.363 (active). Regarding `CN1CCCN(C(c2ccccc2)c2ccc(Cl)cc2)CC1` (stereo not given) [Homochlorcyclizine dihydrochloride] (33.3333 µM), the “COL1A1 mRNA fold change” value was 0.0131 (active). Take `Clc1ccccc1CNCC1CCC(CNCc2ccccc2Cl)CC1` (stereo not given) (33.3333 µM): the “COL1A1 mRNA fold change” value is 0.055. In the case of `C[C@]12CC[C@H](O)CC1=CC[C@@H]1[C@@H]2CC[C@]2(C)C(n3cnc4ccccc43)=CC[C@@H]12` [Galeterone] (33.3333 µM), the “COL1A1 mRNA fold change” value was 0.0557. The value for `Nc1ccc(C(=O)Nc2cccc(-c3nc(N4CCOCC4)c4oc5ncccc5c4n3)c2)cn1` (6.66667 µM) was 1.15; that for `Cc1cccc(Nc2nc(-c3ccncc3)cs2)c1` (11.1 µM) was 0.552.

For the molecule `OCCN1CCN(CCCN2c3ccccc3Sc3ccc(C(F)(F)F)cc32)CC1` (33.3333 µM), the “COL1A1 mRNA fold change” value is 0.0645. As for `O=C1Nc2ccccc2/C1=C1/Nc2ccccc2C1=O` [Indirubin] (63.5333 µM), the figure is 0.897.

As to `Cc1ccc(NC(=O)C(C)C)cc1C1CCN(Cc2ccc(Oc3ccc(F)c(F)c3)cc2)CC1` (33.3333 µM), the “COL1A1 mRNA fold change” value is 0.0966.

On to `CCN1CCC(n2cc(CNc3cc(Cl)c4ncc(C#N)c(Nc5ccc(F)c(Cl)c5)c4c3)nn2)CC1` (33.3333 µM), for which the “COL1A1 mRNA fold change” value was 0.124. Turning to `c1cc(OCCN2CCCCC2)cc(-c2n[nH]c3ccc(-c4nnc[nH]4)cc23)c1` (33.3333 µM), the “COL1A1 mRNA fold change” value was 0.105 (active). Consider `CN(C)CCC(c1ccc(Br)cc1)c1ccccn1` (stereo not given) [Brompheniramine maleate] (33.3333 µM), for which the “COL1A1 mRNA fold change” value is 0.705.

As for `CN1CCC(=C2c3ccccc3C=Cc3ccccc32)CC1` [Cyproheptadine] (33.3333 µM), the “COL1A1 mRNA fold change” value was 0.078 (active).

`Cc1ccc(-c2ccc3c(ccc4sc5c(c43)NC[C@@H](C)NC5=O)n2)cn1` (33.3333 µM): the “COL1A1 mRNA fold change” value is 1.21. In the case of `CCNC(=O)c1noc(-c2cc(C(C)C)c(O)cc2O)c1-c1ccc(CN2CCOCC2)cc1` (11.1 µM), the “COL1A1 mRNA fold change” value was 1.09. As for `CCN(CC)CCOc1ccc(Cc2ccccc2)cc1` [DPPE fumarate] (33.3333 µM), the figure is 0.51; as for `CCCSc1ccc2[nH]c(NC(=O)OC)nc2c1` [Albendazole] (33.3333 µM), 0.881. As for `N=C(N)SCCc1ccc(OCc2ccc([N+](=O)[O-])cc2)cc1` [KB-R7943 mesylate] (33.3333 µM), the figure is 0.168 (active). As for `O=C1NCN(c2ccccc2)C12CCN(CCCC(c1ccc(F)cc1)c1ccc(F)cc1)CC2` [Fluspirilene] (14.0333 µM), the “COL1A1 mRNA fold change” value was 0.695. As for `Cc1ccc2c(c1)c1c3n2CCNC3CCC1` (stereo not given) [Pirlindole mesylate] (20.6667 µM), the figure is 0.473.
